# Results: PubChem BioAssay (NCI)
# The panel holds about 83,000 compounds, 20% with a hit somewhere; the sample as a whole holds those more often.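 How to read the values: 0–100, growth inhibition (40 = 60% inhibited); 0, no net growth; -100 to 0, cell death (-40 = 40% of starting cells died; -100 = all dead).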 Values without a mark were called inactive. The source made the active and inactive calls. The calls were made as follows: active = growth percent below 10; inactive = the rest.
# Legend:
# Assay in all cases: NCI-60 one-dose screen, 48 h (100 = growth as untreated, 0 = no growth, -100 = all killed)
# Settings in all cases: 10 µM
# HOP-92 NSCLC = test system: HOP-92 NSCLC
# 786-0 renal = test system: 786-0 renal
# SN12C renal = test system: SN12C renal
# UO-31 renal = test system: UO-31 renal
# TK-10 renal = test system: TK-10 renal
# ACHN renal = test system: ACHN renal
# A498 renal = test system: A498 renal
# CCRF-CEM leukemia = test system: CCRF-CEM leukemia
# RPMI-8226 leukemia = test system: RPMI-8226 leukemia
# OVCAR-8 ovarian = test system: OVCAR-8 ovarian
# OVCAR-4 ovarian = test system: OVCAR-4 ovarian
# SK-OV-3 ovarian = test system: SK-OV-3 ovarian
# IGROV1 ovarian = test system: IGROV1 ovarian
# NCI/ADR-RES ovarian = test system: NCI/ADR-RES ovarian
# BT-549 breast = test system: BT-549 breast
# MDA-MB-435 melanoma = test system: MDA-MB-435 melanoma
# MCF7 breast = test system: MCF7 breast
# HCT-116 colon = test system: HCT-116 colon
# HCC-2998 colon = test system: HCC-2998 colon
# KM12 colon = test system: KM12 colon
Compound,growth (HOP-92 NSCLC),growth (786-0 renal),growth (SN12C renal),growth (UO-31 renal),growth (TK-10 renal),growth (ACHN renal),growth (A498 renal),growth (CCRF-CEM leukemia),growth (RPMI-8226 leukemia),growth (OVCAR-8 ovarian),growth (OVCAR-4 ovarian),growth (SK-OV-3 ovarian),growth (IGROV1 ovarian),growth (NCI/ADR-RES ovarian),growth (BT-549 breast),growth (MDA-MB-435 melanoma),growth (MCF7 breast),growth (HCT-116 colon),growth (HCC-2998 colon),growth (KM12 colon)
C#CC[Se]C(=O)c1ccc2n[se]nc2c1,77%,63.4%,56.3%,22.6%,65.1%,35.6%,95.3%,-24.8% (active),21.3%,74.9%,74.5%,95.4%,77.7%,49.5%,52.1%,85.9%,31.6%,-27.1% (active),95.8%,95.2%
O=C(/C=C/c1cccc(Br)c1)c1nc2ccccc2n1Cc1ccc(F)cc1,19.3%,12.5%,47.3%,41.8%,80.2%,40.7%,116%,-18.8% (active),-24.7% (active),28.2%,54.8%,81.2%,40.4%,8.54% (active),12.5%,11.6%,8.41% (active),-41.1% (active),25%,41.4%
C[C@H]1[C@@H](CC(=O)N[C@@H](Cc2coc3ccccc23)B(O)O)O[C@@H]2OC3(C)CC[C@H]4[C@H](C)CC[C@@H]1[C@@]24OO3,-68.6% (active),16.5%,-78.6% (active),18.3%,16.5%,13.2%,36.6%,-10.3% (active),-7.66% (active),-6.75% (active),18.3%,-22.9% (active),-16.1% (active),27.6%,-92% (active),-53.8% (active),12%,-85.3% (active),-97.2% (active),-20.4% (active)
CC1=C(COCCOC(=O)c2ccc(S(=O)(=O)F)cc2)C2=C(C)C3(CC3)[C@@](C)(O)C(=O)C2=C1,-29.7% (active),-3.81% (active),-19.9% (active),-33.3% (active),7.99% (active),-19.3% (active),-16.9% (active),15.8%,76.4%,-0.659% (active),-23% (active),-5.65% (active),-24.3% (active),-43.2% (active),-83% (active),3.24% (active),10.9%,6.93% (active),-83.5% (active),29.6%
O=C(/C=C/c1ccc(F)cc1)c1nc2ccccc2n1Cc1ccc(Br)cc1,-51.5% (active),-82.4% (active),-40.4% (active),-92.5% (active),-19.1% (active),-73.9% (active),58.6%,-1.81% (active),-34.7% (active),-1.74% (active),19.2%,30.2%,-35% (active),-59.8% (active),-78.1% (active),-74% (active),-27.4% (active),-79.4% (active),-97.6% (active),-25.3% (active)
CC[C@]12C=CCN3CC[C@@]4(c5ccc(OC)cc5N(C)[C@H]4[C@@](O)(C(=O)OC)[C@@H]1OC(=O)CCCC[P+](C1CCCCC1)(C1CCCCC1)C1CCCCC1)[C@@H]32,-44.5% (active),-36% (active),-57.9% (active),78.9%,-64.1% (active),18.7%,-0.0449% (active),-60.2% (active),-45% (active),-6.33% (active),12.4%,-22.3% (active),-84.7% (active),96.7%,-97.4% (active),-90.5% (active),-64.2% (active),4.69% (active),-87.8% (active),-71.1% (active)
C#CCCCN(CCNc1ccnc2cc(Cl)ccc12)C(=O)CCC(=O)O[C@@H]1O[C@@H]2OC3(C)CC[C@H]4[C@H](C)CC[C@@H]([C@H]1C)[C@@]24OO3,27.3%,46.9%,36.1%,14.3%,50.1%,29.4%,96%,24.4%,24.9%,17%,41.3%,79.3%,41.1%,16.2%,37.3%,21.2%,14.2%,19.4%,20.7%,27.7%
